HTT-AS act: activators of huntingtin-antisense promoter activity; hit rate 0.24% among 48,000; Potency, µM (titrated, usually from 57.5 µM), for inactives: at the top dose activity change, positive = activation, usual class: activators; HEK293 HTT-AS promoter firefly luciferase reporter, 24 h; response scale: percent change from vehicle, -100% = no light; further: potency means the concentration at half of the fitted maximal effect; nearly all actives have a fitted effect of over 55% in size
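HEK293 luciferase promoter-reporter cells (2,500/well) plated 24 h, then compounds added at up to 57.5 uM final for 24 h at 37 °C. Firefly luminescence by Dual-Glo, normalized to vehicle (0%) and zero RLU (-100%).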
NTMT1 inhibitor: blocks human N-terminal methyltransferase 1 activity | Q9BV86 | NTMT1 MTase-Glo SAH luminescence, purified enzyme | Potency, µM (series often up to 114 µM), without a hit: at the top dose activity change, negative = inhibition, usual class: inhibitors | hit rate 2.5% among 59,000 | AID 1645870;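 further: potency means the concentration at half of the fitted maximal effect; plate controls were DMSO vehicle for no effect and no enzyme for full effect; nearly all actives have a fitted effect of over 65% in size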
GPR32 ag: agonists of human resolvin D1 receptor DRV1 (GPR32). CHO-K1 GPR32 beta-arrestin PathHunter luminescence, 90 min; zero percent set by DMSO-only wells. activation, % at 76.9 µM. O75388. hit rate 2.5% among 48,000;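 active means activation of at least 60% and not above a set upper limit, about 1 call in 100 departs from these limits; inconclusive means activation of 40% to 60%, or above that upper limit; inactive means activation under 40%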; further: 0% is about no effect
Target sequence (O75388 whole entry, looked up): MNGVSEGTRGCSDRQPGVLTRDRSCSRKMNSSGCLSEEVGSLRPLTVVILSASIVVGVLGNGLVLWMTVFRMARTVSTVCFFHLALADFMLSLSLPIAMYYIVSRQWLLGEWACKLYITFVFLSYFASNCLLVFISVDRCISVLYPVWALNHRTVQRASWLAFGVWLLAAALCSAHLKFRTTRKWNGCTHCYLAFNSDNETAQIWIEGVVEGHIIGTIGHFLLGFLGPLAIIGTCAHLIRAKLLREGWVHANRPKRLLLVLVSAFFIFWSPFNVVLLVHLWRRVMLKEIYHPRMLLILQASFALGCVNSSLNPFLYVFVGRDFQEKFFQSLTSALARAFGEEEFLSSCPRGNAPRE
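Agonism was scored by beta-Gal fragment complementation (chemiluminescent read, 1 h detection at ambient temperature) reporting beta-arrestin binding to GPR32 in engineered CHO-K1 cells. Compound treatment lasted 90 min at 37 C, normalized to a DMSO basal control.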
HTT promoter inh: inhibits huntingtin promoter activity. HEK293 HTT promoter firefly luciferase reporter, 24 h. Potency, µM (series often up to 57.5 µM), without a hit: top-dose activity change, negative = inhibition, usual class: inhibitors. hit rate 0.93% among 48,000. AID 1508623; further: potency means the concentration at half of the fitted maximal effect; nearly all actives have a fitted effect of over 50% in size
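HEK293 Fluc reporter, 2,500 cells/well, 24 h pre-culture; cpds up to 57.5 uM final, 24 h 37 degrees C; Dual-Glo, 10 min RT; normalized vehicle = 0%, zero RLU = -100%.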
An asterisk follows results filed as active; ? = inconclusive; . = not tested or not shown; ! = not active in a repeat; [ ] = dose if it differs, or a comment. Sampled rows, rich in hits. Any-hit rate of the full collection: about 4.6%. Unless noted, the call rests on the fitted dose curve; in most records, active means well fitted curve in the direction sought with a large enough effect; inconclusive means small, poorly fitted or top-dose-only effect, or another doubt; inactive means no such curve, though single readings can be large; an effect the other way counts as inactive or inconclusive.

SMILES	HTT-AS act	NTMT1 inhibitor	GPR32 ag	HTT promoter inh
CCCS(=O)(=O)c1c(S(=O)(=O)CCC)c2cc(C(C)(C)C)ccn2c1C(=O)c1ccccc1	-84%	10%	-17	25µM*
Nc1ccc2nc(-c3ccc(O)cc3)sc2c1	?	32µM*	15	86%
COc1ccc(NC(=O)c2c(C)oc3ccc(O)c(CN4CCCC(C)C4)c23)cc1 (stereo not given)	.	.	61*	.
CCOc1ccc(S(=O)(=O)NCCc2c(C)[nH]c3c(Cl)cccc23)cc1C	-17%	-18%	25	-19%
O=C(COc1ccc2oc3c(c2c1)CCCC3)Nc1ccc(Cl)cc1	-28%	17%	74*	-22%
CSc1ccc(/C=C/c2nc3ccccc3n2S(=O)(=O)c2ccc(F)c(C)c2)cc1	?	16µM*	23	?
COc1cc(Cl)c(NS(=O)(=O)c2cc(-c3cc(C)no3)ccc2OC)c(OC)c1	-36%	-14%	-15	-25%
N#Cc1ccc2ncnc(NCCc3ccccc3)c2c1	.	4%[57.5 µM]	.	.
Cc1oc(-c2ccccc2F)nc1CSCC(=O)N1CCN(c2ccccc2)CC1	-64%	-8%	4	22µM*
Cc1ccc(S(=O)(=O)n2cc(C(=O)Nc3ccc(-c4ccccc4)cc3)c3ccccc32)cc1	.	-2%	.	.
O=C(NCc1ccc2c(c1)CCN2C(=O)c1ccccc1)Nc1cccc(C(F)(F)F)c1	-46%	-3%	8	22µM*
COc1ccc(CNC(=O)C2CCCN(c3nnc(C)c4c(C)n(-c5ccc(C)cc5)nc34)C2)cc1 (stereo not given)	-18%	79µM*	-1	1%
C=C(C)C1CC[C@]2(C(=O)O)CC[C@]3(C(=O)O)[C@H](CCC4[C@@]5(C)CC[C@H](O)C(C)(C)C5CC[C@]43C)C12 (stereo not given in full)	.	8%[29.8 µM]	.	.
COC(=O)C1=CO[C@@H](O[C@@H]2O[C@H](CO[C@@H]3O[C@H](COC(=O)/C=C/c4cc(OC)c(O)c(OC)c4)[C@@H](O)[C@H](O)[C@H]3O)[C@@H](O)[C@H](O)[C@H]2O)[C@@H]2C(CO)=CC[C@H]12	.	7%[12.6 µM]	.	.
CCCCCCCCCCCC[N+](C)(C)Cc1ccccc1	10%	?	-16	4%
Cc1cc(NC(=O)Nc2ccc(F)c(F)c2)n(-c2ccccc2)n1	.	5%[57.5 µM]	.	.
COc1cccc(NS(=O)(=O)c2ccc3[nH]cc(C(=O)NC4CCCCC4)c(=O)c3c2)c1	-48%	5%	103*	?
Cc1ccc(/C=C/c2onc(C)c2S(=O)(=O)N2CCC(C(=O)NCc3ccco3)CC2)cc1	-16%	-3%	88*	-10%
Cc1cc(C)cc(C(=O)Nc2ccc(-c3cn4cccnc4n3)cc2)c1	-22%	?	103*	-12%
Cc1cccc(C(=O)Nc2ccc(-c3nc4ccccc4s3)cc2Cl)c1	14%	1%	92*	28%
CCOc1ccc2nc3cc(N)ccc3c(N)c2c1	-29%	20µM*	44	-19%
CC(C)C(=O)N1c2nc(-c3ccco3)nn2C2(CCCCC2)[C@@H]2CCCC[C@@H]21	-23%	89µM*	-14	-17%
Cc1ccc(Nc2nc3nonc3nc2Nc2cccc(C(F)(F)F)c2)cc1Cl	-91%	23%	16	1.3µM*
COc1cc2oc(=O)c(CC(=O)NCCc3ccccc3F)c(C)c2cc1OC	.	.	77*	.
C=CC1(C)C=C2CC[C@H]3[C@@](C)(C(=O)O)CCC[C@]3(C)C2CC1 (stereo not given in full)	.	-16%[29.8 µM]	.	.
SMILES	HTT-AS act	NTMT1 inhibitor	GPR32 ag	HTT promoter inh
O=C(CC(c1cccs1)N1Cc2ccccc2C1=O)Nc1cccc(F)c1 (stereo not given)	-35%	5%	61*	?
CN(C)CCOc1cc(NS(=O)(=O)c2c(Cl)cc(C(F)(F)F)cc2Cl)ccc1Cl	.	5%[57.5 µM]	.	.
CCOc1ccccc1N1CC(c2nc3ccccc3n2CCCCOc2cc(C)ccc2C)CC1=O (stereo not given)	-15%	89µM*	-9	-6%
Cc1ccc(-c2nc3n(n2)C(=O)CC(c2ccc(Cl)cc2)S3)cc1 (stereo not given)	5%	3%	41	4%
Cn1cc(-c2cc3n(n2)CCC(=O)N3CCCC(=O)Nc2ccccc2F)c2ccccc21	-9%	-1%	5	-22%
CC1(COc2ccc3c(c2)ncn3-c2ccc3cccc(N4CCC(N)CC4)c3n2)COC1	-51%	22µM*!	.	?
Cc1ccc(Nc2nc(-c3ccccc3)nc3ccccc23)cc1	-29%	17%	?	-29%
CSc1ncc(C(=O)N2CCN(c3cccc(C(F)(F)F)c3)CC2)c(C)n1	-27%	18%	35	-16%
CC1(C)CCCC2(C)C(CO)C3CCC2C31 (stereo not given)	.	-8%[57.5 µM]	.	.

Bioassay records deposited in PubChem BioAssay by National Center for Advancing Translational Sciences (NCATS).
